# Tested on: Perkinsus marinus PRA240
# Assay: ATP content (proliferation) relative to DMSO control; higher = more parasite growth (less inhibition)
# Settings: 20 µM; 4 days
# Method: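 Perkinsus marinus PRA240 trophozoites (2-5x10^6 cells/ml, 100 µl, 96-well) were exposed once to MMV Malaria Box compounds at 20 µM (0.1% DMSO) in triplicate. ATP content (ATPlite bioluminescence) was read at day 4 post-exposure and normalised to DMSO + cells control wells (100% activity). Compounds were identified by joining plate and well to the Malaria Box list.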
row,Structure (SMILES),ATP content
1,OC(CNC1CCCCC1)Cn1c2ccc(I)cc2c2cc(I)ccc21 (stereo not drawn),4.02%
2,Clc1ccc2c(N3CCCC3)ccnc2c1,91%
3,COc1cccc(O)c1CN1CCC2(CCCN(Cc3ccc(F)cc3)C2)C1 (stereo not drawn),70.7%
4,CCCN(CCC)CCCNC(=O)c1cc2c(-c3ccc(OC)c(OC)c3)nn(C)c2s1,80.3%
5,COc1ccc(C(=O)NC(c2ccc(Cl)cc2Cl)c2cc(Cl)c3cccnc3c2O)cc1 (stereo not drawn),96.4%
6,c1ccc(-c2ccc(-c3nc4ccccc4[nH]3)cc2)cc1,16.5%
7,COc1cccc(Nc2nc(NCCO)c3ccccc3n2)c1,77.5%
8,CC(C)c1ccc(CNCC(O)c2ccccc2)cc1 (stereo not drawn),117%
9,COc1ccccc1N1CCN(C(CNS(=O)(=O)c2ccc(Cl)cc2)c2cccnc2)CC1 (stereo not drawn),111%
10,CCOC(=O)c1cnc2ccc(OC)cc2c1NCc1ccccc1,69.3%
11,O=C(Nc1ccc(Br)cc1)Nc1cccc(Cl)c1,142%
12,O=C(NC1CCCCC1)C(c1cccs1)N(CCc1ccccc1)C(=O)c1ccco1 (stereo not drawn),101%
13,CCOc1c(Cl)cc(CNCC(O)c2ccccc2)cc1OC (stereo not drawn),105%
14,CCCOCc1cc(CN2CCN(c3cccc(Cl)c3)CC2)c(O)c2ncccc12,22.8%
15,CCCCCCc1cc2cc(-c3nc4ccccc4[nH]3)c(=Nc3ccccc3C)oc2cc1O,121%
16,Cc1ccc(CSCc2ccc(C(=O)NC3CC3)o2)cc1,54.8%
17,O=c1nc(C=Cc2ccc(Br)cc2)oc2ccccc12,11.1%
18,CC(C)CNC(=O)c1c(N)n(CCc2ccccc2F)c2nc3ccccc3nc12,90.4%
19,O=C1C2=C(Nc3ccccc3SC2c2ccccc2)c2ccccc21 (stereo not drawn),17.1%

row,Structure (SMILES),ATP content
1,COc1ccc(Nc2nc(NCc3ccccc3)c3ccccc3n2)cc1,103%
2,Oc1c2c(nc3cc(-c4ccccc4)nn13)CCCC2,47.5%
3,Clc1ccc2[nH]c3c(NCCCN4CCOCC4)ncnc3c2c1,163%
4,O=C(NCC1Cc2cccc(-c3ccncc3)c2O1)c1csc2c1CCCC2 (stereo not drawn),114%
5,O=C1c2ccc3c4c(ccc(c24)C(=O)N1CCCCO)C(=O)N(CCCCO)C3=O,50.5%
6,Nc1ccc(-c2nc3cc(Cc4ccc5[nH]c(-c6ccc(N)cc6)nc5c4)ccc3[nH]2)cc1,135%
7,CCc1ccc(Nc2cc(C)nc3nc(C)nn23)cc1,139%
8,CCOC(=O)C1=C(C)N=c2sc(=Cc3cc(Cl)ccc3O)c(=O)n2C1c1ccc(OC)cc1 (stereo not drawn),61.6%
9,Cc1ccc(NC(=O)Nc2cccc(Cl)c2)cc1F,85%
10,CC(=O)Nc1nnc(SCc2c(C)cc(C(C)(C)C)cc2C)s1,84.2%
11,CCOc1ccc(CN2CCN(CC(O)COc3ccc(OCC(O)CN4CCN(Cc5ccc(OCC)cc5)CC4)cc3)CC2)cc1 (stereo not drawn),137%
12,O=C(Nc1ccc(Cl)c(Cl)c1)Nc1ccc(Cl)c(Cl)c1,91.6%
13,COc1cccc(Cn2c(Oc3ccccc3)nc3c2c(=O)n(C)c(=O)n3C)c1,106%
14,Cc1ccc2nc(C)cc(Nc3cccc(C(F)(F)F)c3)c2c1,121%
15,O=C(NNc1cc(N2CCCC2)nc(N2CCCC2)n1)c1ccccc1,101%
16,CC(Oc1ccc(NC(=O)c2cccs2)cc1)C(=O)c1ccc(Cl)cc1 (stereo not drawn),55.4%
17,Cc1ccc(C2CC(C(F)(F)F)n3nc(C(=O)N4CCN(C(c5ccccc5)c5ccccc5)CC4)cc3N2)cc1 (stereo not drawn),144%
18,CC1CC2=C(CC1CNCCCN(C)C)C(C)(C)CCC2 (stereo not drawn),119%
19,COc1ccc(C=C2SC(Nc3ccc(F)cc3)=NC2=O)c(OC)c1,60.7%
